The source made the active and inactive calls. The rule behind the calls is not given here.
Potency is the fitted concentration of half-maximal effect.

The assay relates to HIV-1 nucleocapsid protein NCp7 (binding to TG oligonucleotide). Description: HIV Nucleocapsid (AID 346).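 Note: potency is for inhibitors that block NC binding and lower polarization.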 The following applies: HIV-1 NC / fluorescein-TGTGTGTG probe, fluorescence polarization. In short, it runs like this:
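Inhibition of nucleocapsid binding to single-stranded 5'-TGTGTGTG probe (10 nM) was measured by fluorescence polarization after 1 hr at room temperature with 100 nM protein under high-salt, zinc-containing, reducing conditions.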
Regarding `CN(Cc1ccco1)c1ccnc(-c2cccc(NS(C)(=O)=O)c2)n1`, the Potency was > 20 µM (inactive). The result for `CN1CCN(c2nc(-c3ccoc3)nc3ccccc23)CC1` reads > 20 µM (inactive); that for `COCC(=O)N1CCC[C@@]2(CCN(Cc3ccccc3)C2)C1`, > 20 µM (inactive); that for `O=C(Nc1cccc(F)c1)N1CC2(CCN(C(=O)c3csnn3)CC2)C1`, > 20 µM (inactive).

For the compound `COc1cccc(Cn2c(=O)c(-c3cn(C)c4ccccc34)nc3cncnc32)c1`, the Potency was > 20 µM (inactive). With `Cc1ccccc1-c1cncnc1N1CCN(C)CC1`, the Potency was > 20 µM (inactive). In the case of `O=C(c1ccncc1)N1CCC[C@@]2(CCN(C(c3ccccc3)c3ccccc3)C2)C1` it was > 20 µM (inactive); in that of `COc1ccc(-c2nc3cnc(N4CCN(C)CC4)nc3n(CCC#N)c2=O)cc1`, > 20 µM (inactive); in that of `CCNc1ncc2nc(-c3cc(F)cc(F)c3)c(=O)n(C)c2n1`, > 20 µM (inactive).

As for `Cc1cnc(CNc2nc(-c3ccoc3)nc3ccccc23)cn1`, the Potency is > 20 µM (inactive). `Cc1nc2cnc(N3CCOCC3)nc2n(CCC#N)c1=O`: the Potency is > 20 µM (inactive). The result for `Cn1cc(-c2nc3cncnc3n(Cc3ccccc3Cl)c2=O)c2ccccc21` reads > 20 µM (inactive); that for `COc1ccc(NC(=O)N2CC3(CCN(S(C)(=O)=O)CC3)C2)cc1`, > 20 µM (inactive). For `COc1cccc(Nc2ncc3nc(-c4cc(F)cc(F)c4)c(=O)n(C[C@H]4CCCO4)c3n2)c1`, the Potency is > 20 µM (inactive). In the case of `COc1ccc(Oc2ncc3nc(-c4ccc(Cl)cc4)c(=O)n(C)c3n2)cc1` it was > 20 µM (inactive). Take `O=C(c1cccc(F)c1)N1CCC2(CCCN(c3cccc(-c4ccccc4)c3)C2)CC1`: the Potency is > 20 µM (inactive). In the case of `COc1cccc(Cn2c(=O)cnc3cnc(OC)nc32)c1` it was > 20 µM (inactive); in that of `COc1ccc(Oc2ncc3nc(-c4cn(C)c5ccccc45)c(=O)n(C)c3n2)cc1`, > 20 µM (inactive); in that of `CC(=O)NCCNc1ncnc2ccc(-c3ccc4c(c3)OCO4)cc12`, > 20 µM (inactive).

In the case of `CCNc1ncc2nc(-c3cc(F)cc(F)c3)c(=O)n(-c3ccccc3)c2n1`, the Potency was > 4 µM (inactive). Turning to `COCC(=O)N1CCC[C@@]2(CCN(Cc3ccc(C#N)cc3)C2)C1`, the Potency is > 20 µM (inactive). On to `CS(=O)(=O)Nc1cccc(-c2ccc3ncnc(Nc4ccc(F)cc4)c3c2)c1`, for which the Potency was > 20 µM (inactive). On to `COc1ccc(-c2nc3cnc(Oc4ccccc4)nc3n(C3CC3)c2=O)cc1`, for which the Potency was > 20 µM (inactive). In the case of `COc1ccccc1CNc1ncnc2ccc(-c3ccc4c(c3)OCO4)cc12` it was > 20 µM (inactive); in that of `O=C(c1cnccn1)N1CCC2(CCCN(c3ccccn3)C2)CC1`, > 20 µM (inactive). In the case of `Cc1cnc(CNc2ncncc2-c2ccc(C(=O)N(C)C)cc2)cn1` it was > 20 µM (inactive).

In the case of `Cc1noc(C)c1-c1nccc(N2CCNCC2)n1`, the Potency is > 20 µM (inactive). The result for `O=C(Oc1ccccc1)N1CCC2(CC1)CN(c1ccccc1)C2` reads > 20 µM (inactive); that for `Cc1noc(C)c1-c1nc(Nc2ccc(F)cc2)c2ccccc2n1`, > 20 µM (inactive); that for `c1ccc2c(-n3ccnc3)nc(-c3ccoc3)nc2c1`, > 20 µM (inactive). In the case of `O=c1c(-c2ccc(F)cc2)nc2cnc(N3CCNCC3)nc2n1C1CC1` it was > 20 µM (inactive); in that of `CN(C)Cc1ccccc1-c1nc(N(C)Cc2ccco2)c2ccccc2n1`, > 20 µM (inactive). The result for `CN(C)Cc1ccccc1-c1cc(N(C)C)ncn1` reads > 20 µM (inactive). In the case of `COc1cccc(-c2cncnc2NCc2ccccc2OC)c1`, the Potency was > 20 µM (inactive). The result for `Cc1cnc(CNc2ncnc3ccc(-c4ccccc4C(F)(F)F)cc23)cn1` reads > 20 µM (inactive).

On to `COCCn1c(=O)c(-c2cccs2)nc2cnc(OCc3ccccc3)nc21`, for which the Potency was > 20 µM (inactive). The result for `Cn1cc(-c2nc3cncnc3n(C3CC3)c2=O)c2ccccc21` reads > 20 µM (inactive); that for `O=C(c1ccncc1)N1CCC2(CC1)CN(c1ccc(-c3ccccc3)cc1)C2`, > 20 µM (inactive); that for `O=C(c1cc(C(F)(F)F)cc(C(F)(F)F)c1)N1CCC2(CC1)CN(c1ccccc1)C2`, > 20 µM (inactive). In the case of `CN(C)Cc1ccccc1-c1cncnc1NCc1cccnc1`, the Potency is > 20 µM (inactive).

These data come from PubChem BioAssay (NCATS).
